Integrin act MD = activators of alpha7 integrin expression for muscular dystrophy | alpha7betagal myoblasts, beta-gal FDG fluorescence, 48 h | Potency, µM (titrated, usually from 38.3 µM), without a hit: top-dose activation, actives largely listed as activators | 350,000 tested, 0.064% active;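 further: potency means the concentration at half of the fitted maximal effect; 100% = response of the positive control SU9516; nearly all actives have a fitted effect of over 60% in size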
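alpha7betagal+/- myoblasts (passage 13, 250/well) treated 48 h at 37C with compounds at 1:260 dilution of DMSO stock. Lysed, then beta-galactosidase activity read as FDG fluorescence (ex 480/em 540) after 30 min, with pre-read for autofluorescence.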
12-LOX inh = blocks human arachidonate 12S-lipoxygenase; purified 12hLO, xylenol orange hydroperoxide absorbance; Potency, µM (doses to about 108 µM), without a hit: at the top dose activity change, negative = inhibition, actives largely listed as inhibitors; 580,000 tested, 1.1% active; further: potency means the concentration at half of the fitted maximal effect; on the % scale 0 is the no-effect control and ±100 the full control effect
Target sequence (P18054 whole entry, looked up): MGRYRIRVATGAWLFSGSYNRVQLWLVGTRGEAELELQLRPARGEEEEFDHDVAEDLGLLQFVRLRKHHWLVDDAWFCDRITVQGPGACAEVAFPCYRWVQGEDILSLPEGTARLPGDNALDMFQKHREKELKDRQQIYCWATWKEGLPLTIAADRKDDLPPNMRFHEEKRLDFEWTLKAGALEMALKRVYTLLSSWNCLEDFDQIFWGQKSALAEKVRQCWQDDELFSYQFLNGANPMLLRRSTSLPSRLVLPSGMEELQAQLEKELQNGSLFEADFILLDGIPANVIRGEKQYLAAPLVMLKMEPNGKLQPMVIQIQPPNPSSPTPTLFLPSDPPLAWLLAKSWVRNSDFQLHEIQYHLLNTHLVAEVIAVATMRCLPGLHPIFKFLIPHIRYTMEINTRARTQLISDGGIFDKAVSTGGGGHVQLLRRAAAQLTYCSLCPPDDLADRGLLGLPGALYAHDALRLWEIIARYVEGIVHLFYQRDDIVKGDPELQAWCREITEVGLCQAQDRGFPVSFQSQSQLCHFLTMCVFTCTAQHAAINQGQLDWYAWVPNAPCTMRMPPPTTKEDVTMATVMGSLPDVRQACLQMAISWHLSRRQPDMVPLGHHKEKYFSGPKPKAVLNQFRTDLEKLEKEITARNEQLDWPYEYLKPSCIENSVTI
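Purified human 12hLO at 150 nM in 25 mM Hepes, 0.01% Triton X-100, pH 7.0, preincubated 15 min at room temperature with compound. Reaction started with 40 uM arachidonic acid, 30 min at room temperature. Hydroperoxide measured by Fe-xylenol orange, 573/405 nm absorbance ratio.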
Nrf2 activator = activators of Nrf2 (ARE) signaling; 410,000 tested, 0.31% active; Potency, µM (highest dose often 46.1 µM), for the others: at the highest dose activation, hits mostly activators; AREc32 ARE-luciferase reporter (MCF7-derived line), luminescence, 24 h; further: potency means the concentration at half of the fitted maximal effect; % of control where 0% means no effect; nearly all actives have a fitted effect of over 65% in size
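ARE activation measured as luciferase luminescence (Steady-Glo, 30 min RT) in AREc32_Fluc cells after 24 hr compound exposure at 37 deg C, 5% CO2; cells seeded overnight at 1000/well in OPTI-MEM, 5% FBS.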
IL-2 act = IL-2 activation | 360,000 tested, 0.065% active | activation, % (series mostly up to about 46 µM) | IL-2 activation reporter assay, cell-based qHTS; stimulated with anti-CD3/CD4/CD28 beads; in transgenic mouse T cells | AID 652025; in the data active means activation above about 50%; inconclusive means mostly about 30% to 49%; further: 0% is about no effect
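Using fluorescent plate cytometry, EGFP and DsRed are detected in transgenic mouse T cells stimulated 18 h at 37 degrees C with antibody-coated beads after 60 min compound pretreatment.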
uPA surface inh = inhibitors of cell surface uPA generation; Potency, µM (highest dose often 38.3 µM), for the others: top-dose activity change, negative = inhibition, most hits filed as inhibitors; 330,000 tested, 0.31% active; cell surface uPA generation assay, qHTS; active means well fitted inhibition curve with a large enough effect; inconclusive means small, poorly fitted or top-dose-only effect; inactive means no such curve, though single readings can be large or run the other way; tested in mouse RAW 264.7 cells; further: potency means the concentration at half of the fitted maximal effect; on the % scale 0 is the no-effect control and ±100 the full control effect; nearly all actives have a fitted effect of over 55% in size
Active calls of the source: *; ? = inconclusive; / = no result shown; ! = repeats disagree; [ ] = dose if it differs, or a comment. Compounds with a hit are over-represented: about 1.5% of the library has one in this group of screens. Unless noted, the call rests on the fitted dose curve; in most records, active means well fitted curve in the direction sought with a large enough effect; inconclusive means small, poorly fitted or top-dose-only effect, or another doubt; inactive means no such curve, though single readings can be large; an effect the other way counts as inactive or inconclusive.

SMILES | Integrin act MD | 12-LOX inh | Nrf2 activator | IL-2 act | uPA surface inh
CCC(=O)N1CCN(c2nc(-c3ccco3)c3c(c2C#N)CC(C)(C)SC3)CC1 | / | 20µM* | / | / | /
O=C(NC12CC3CC(CC(C3)C1)C2)c1ccc(Cl)cc1 | / | 0% | / | / | /
O=C(NCc1cccc(F)c1)N1CCC(N2CC3CC(C2)[C@H]2CCCC(=O)N2C3)CC1 (some centres not stated) | / | -2% | / | / | /
O=S1(=O)CC/C(=N\Nc2ccccc2)c2ccsc21 | 8% | 35µM* | 9% | 1 | -55%
COc1cccc(OCc2ccc(Cl)cc2)c1C#N | 5% | ? | 17% | -4 | 8.9µM*
c1cn2c(NC3CCCC3)c(-c3ccc(N4CCOCC4)cc3)nc2cn1 | -1% | 18% | 2% | -2 | 5.6µM*
CC(C)c1ccc(/C=N/c2sc3c(c2C#N)CCCC3)cc1 | / | -16% | / | / | /
O=C1S/C(=C\c2cccs2)C(=O)N1c1ccc(O)cc1 | -23% | 0% | 7% | 2 | 6%
Cn1nc2n(c1=O)CCN(Cc1ccncc1F)CC2 | / | 40% | / | / | /
Clc1cc2c(cc1Cn1nnc(-c3ccncc3)n1)OCO2 | / | 4% | / | / | /
COc1cc(/C=N/Nc2ccc(S(N)(=O)=O)cc2[N+](=O)[O-])cc(OC)c1O | 9% | -24% | 7% | -1 | 8%
O=C(NCc1ccccc1F)c1ccc2c(c1)CN(CC1=Cc3ccccc3OC1)CCO2 | / | -15% | / | / | /
COc1ccc(C(CC(=O)c2ccc(C)cc2)Sc2ccccc2N)cc1 (configuration not stated) | -9% | 50µM* | ? | -4 | /
CCC(CO)Oc1cc(NCc2ccc(Cl)cc2Cl)c2ncn(C(C)C)c2c1 (configuration not stated) | 20% | -9% | -3% | -1 | 8.9µM*
COc1ccc(Cl)cc1C(=O)O/N=C(\N)c1ccccn1 | -4% | 6% | ? | 0 | 10µM*
C/C(=N\NC(=S)NCCc1ccccc1)c1ccc(C)cc1 | 0% | 40µM* | -1% | -2 | -4%
COc1ccc(-c2cc(C(=O)NN)[nH]n2)cc1OC | 13% | 0% | 3% | 0 | 10µM*
CC(C)NC(=O)C(C)N1CCN(S(=O)(=O)c2ccc3ccccc3c2)CC1 (configuration not stated) | -1% | 1.4µM* | 0% | -3 | -2%
CCOC(=O)C1=C(C)N=c2s/c(=C/c3ccc(OCC(=O)O)c(OC)c3)c(=O)n2C1c1ccc(Cl)cc1 (configuration not stated) | 19% | 25µM* | 0% | 1 | -6%
Fc1ccc(N/N=C2/CCSc3sccc32)c(F)c1 | -11% | 35µM* | ? | -1 | 3%
COc1ccc(CN2C(=O)C(n3ccc4ccccc43)c3cc(OC(F)(F)F)ccc32)cc1 (configuration not stated) | / | 40µM* | / | / | /
COc1ccc(C2=[N+]([O-])C(C)(c3ccccc3)N(O)C2C)cc1 (configuration not stated) | / | -23% | / | / | /
CCCc1c(C(=O)OCC)cnc2nc(-c3cccnc3)nn12 | / | 15% | / | / | /
O=c1[nH]c(=S)[nH]c2c1C(c1ccc(Br)cc1)c1c([nH]c(=S)[nH]c1=O)O2 | 23% | 5µM* | 0% | 0 | 1%
CNc1nc(-c2[nH]c(C)c(C(=O)OC)c2C)cs1 | / | 20µM* | / | / | /
SMILES | Integrin act MD | 12-LOX inh | Nrf2 activator | IL-2 act | uPA surface inh
O=c1[nH]c(N2CCOCC2)nc2c1CCN(Cc1cc(F)c(F)cc1F)CC2 | / | 13% | / | / | /
Cc1ccc(NS(=O)(=O)c2cc([N+](=O)[O-])ccc2NN)c(C)c1 | / | 40µM* | / | / | /
C[C@@H](NC(=O)C1CC1)c1c(-c2ccc(F)cc2)noc1C(=O)O | / | 50µM* | / | / | /
CCOC(=O)c1[nH]c(=S)n(-c2ccccc2)c1C(=O)OCC | -1% | 7.1µM* | 0% | 2 | /
CCN1/C(=C/C=C/C=C/C=C/c2sc3ccccc3[n+]2CC)Sc2ccccc21 | -73% | 40µM* | 2% | -4 | ?
CC(C)c1ccc(CNCCCSc2ncccn2)cc1 | -66% | 25µM* | 2% | 5 | -27%
Oc1c(Br)cc(/C=N/n2c(-c3ccccc3)n[nH]c2=S)cc1Br | -8% | 22µM* | -1% | 3 | -1%
O=C(/C=C/c1ccc(Oc2ccccc2)cc1)c1ccc(N2CCOCC2)cc1 | / | 0% | / | / | /
Clc1ccccc1N/N=C/c1ccc2c(c1)OCO2 | -6% | 35µM* | 5% | -3 | 5%
Cn1c(COc2ccc(C(C)(C)C)cc2)n[nH]c1=S | / | 35µM* | / | / | /
COc1ccccc1CN1CCCC12Cc1ccccc1CNC2=O (configuration not stated) | / | 7%[6.33 µM] | / | / | /
NCCCC[C@@H](C(=O)NCCCCCCCCCCC(=O)N1CCNCC1)n1cc(CCO)nn1 | 14% | ? | 0% | 1 | 8%
Oc1c(C=Nc2ccccc2)sc(=S)n1Cc1ccccc1 | -16% | 8.9µM* | 7% | 71* | 0%
CN(C)c1ccc(CN2CC[C@H](c3nc4ccc(C(F)(F)F)cc4[nH]3)C2)cc1 | / | -1%[176 µM] | / | / | /
Cc1ccc(NC(=O)N2CCC(CCN)CC2)cc1F | / | 43% | / | / | /
Cc1ccccc1/C=N/NC(=O)c1cccnc1 | 11% | ? | 3% | 1 | -7%
COc1cc(OC)c(C2CC(=O)N3CN(c4ccccc4C)CSC3=C2C#N)cc1OC (configuration not stated) | / | -12% | / | / | /
CCOc1ccccc1-c1noc(-c2nc(CC)no2)n1 | / | 18% | / | / | /
CCCn1ncc(NC(=O)c2cccc(CN3CCC[C@@H]3COC)c2)n1 | / | 2% | / | / | /
Cc1ccc(C(=O)OCc2nc3ccccc3s2)o1 | -13% | ? | 10µM* | 0 | -1%
O/N=C1\CCC\C1=C/c1ccco1 | -15% | ? | 15% | 0 | 5%
CC1(NC(=S)Nc2ccc3ccccc3c2)CCS(=O)(=O)C1 (configuration not stated) | 2% | 16% | 4% | -2 | 3%
O=C(CCc1nc2ccc(Cl)cc2[nH]1)N1CCCC(Cc2nc(C3CCOCC3)no2)C1 (configuration not stated) | / | 24% | / | / | /
N#CC1=C2SCN(Cc3ccccc3)CN2C(=O)CC1c1ccc2c(c1)OCO2 (configuration not stated) | -12% | 40µM* | 0% | 3 | -4%
O=C(Nc1nnc(-c2ccco2)s1)C1CCN(S(=O)(=O)c2ccc(Cl)cc2)CC1 | 7% | -10%[57.4 µM] | 0% | -2 | -1%
SMILES | Integrin act MD | 12-LOX inh | Nrf2 activator | IL-2 act | uPA surface inh
O=C(Nc1cccc(C(F)(F)F)c1)O[C@@H]1CO[C@H]2[C@@H]1OC[C@@H]2NC(=S)NC1CCCCC1 | / | 45µM* | / | / | /
Fc1cccc(F)c1/C=C/c1ccc2ccccc2n1 | -32% | -7% | ? | 0 | -4%
COc1cccc(NC(=O)CCC2CCN(S(=O)(=O)c3ccccc3)CC2)c1 | / | 36% | / | / | /
Cc1cc(C)cc(S(=O)(=O)c2cnc3ccccc3n2)c1 | -58% | -4% | 22µM* | -1 | -14%
Cc1cc(NC(=O)CSc2nc(-c3cccs3)nc3ccccc23)no1 | -56% | -5% | 3% | -1 | 1.8µM*
CC(C)(Oc1ccc(Cl)cc1)C(=O)NC1=NN(c2ccccc2)C(=O)C1 | 35% | 50µM* | 6% | -2 | 7%
CC(=O)c1ccc(N=Nc2c(C)[nH][nH]c2=O)cc1 | 11% | ? | 4% | -1 | -4%

High-throughput results as filed in PubChem.
